Laboratory results reported in PubChem BioAssay (Tox21).
Where “and” joins values, the source holds several entries; their conditions need not be identical. Equal entries are not always repeated. Inconclusive results are not listed. Entries that show only a call come without a potency. Some structures have more than one record in an assay (separate samples or runs), and their calls can disagree. Calls of active or inactive are those of the source. Unless noted, the call rests on the fitted dose curve; in most records, active means well fitted curve in the direction sought with a large enough effect in the repeat runs; inconclusive means weak or mixed curves; inactive means no such curve, though single readings can be large; an effect the other way counts as inactive or inconclusive.

Columns and labels:
[1] = Caspase-3/7 induction in CHO-K1 cells by small molecules, qHTS assay (AID 1346980); further: nearly all actives have a fitted effect of over 15% in size
Method in brief: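 Wild-type CHO-K1 cells exposed to compounds for 17hr at 37 C, 5% CO2. Caspase-3/7 activity then measured by Caspase-Glo 3/7 luminescence after 30min at room temperature.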

[2] = Caspase-3/7 induction in HepG2 cells by small molecules, qHTS cell viability counter screen (AID 1346981); further: series mostly up to about 92 µM; nearly all actives have a fitted effect of over 30% in size
Method in brief: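 CellTiter-Fluor fluorescence measured viability in the same wells used for Caspase-Glo 3/7. HepG2 (wild type) at 2,000 cells/well were pre-incubated 5 hr, dosed, and given reagent at 16 hr, with 1 hr further at 37C.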

[3] = biological target: Nuclear receptor subfamily 1 group I member 2 (Homo sapiens) (UniProt O75469); test: Human pregnane X receptor (PXR) small molecule agonists, qHTS assay (AID 1346982); further: nearly all actives have a fitted effect of over 35% in size; further: potency means the concentration at half of the fitted maximal effect
Method in brief: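 Agonist mode: luminescence from ONE-Glo after 24 h compound exposure at 37C in HepG2 cells carrying hPXR-responsive CYP3A4 luciferase, plated in charcoal-stripped serum medium 5 h beforehand.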

[4] = biological target: Nuclear receptor subfamily 1 group I member 2 (Rattus norvegicus) (UniProt Q9R1A7); test: Rat pregnane X receptor (rPXR) activation by small molecules, qHTS assay (AID 1346983); settings: rPXR luciferase reporter cells, One-Glo luminescence, 24 h; stronger effect = higher value; further: nearly all actives have a fitted effect of over 20% in size
Method in brief: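 Cell-based rPXR activation assay: rPXR cells, 2,000 per well, rested 5hr at 37 C, then exposed to compounds in DMSO for 24 hr at 37 C. Luciferase activity read by One-Glo luminescence after 30 min at room temperature.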

[5] = biological target: Acetylcholinesterase (Homo sapiens) (UniProt P22303); test: Acetylcholinesterase (AChE) small molecule antagonists: enzyme-based qHTS assay (AID 1347397; calls by dose curve; further: nearly all actives have a fitted effect of over 55% in size); settings: Potency: AChE enzyme activity inhibition
Method in brief: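 In this quantitative HTS, compounds from the Tox21 10K collection were preincubated 30 min at ambient temperature with recombinant human AChE dispensed at 50 mU/mL. Hydrolysis of acetylthiocholine was then followed for 10 min by DTNB colour development.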

[6] = biological target: Acetylcholinesterase (Homo sapiens) (UniProt P22303); test: Acetylcholinesterase (AChE) small molecule antagonists: enzyme-based qHTS assay with human liver microsomes (AID 1347399; calls by dose curve; further: nearly all actives have a fitted effect of over 60% in size); settings: Potency: qHTS inhibition
Method in brief: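 Recombinant human AChE (50 mU/mL in the enzyme mix) and human liver microsomes (0.25 mg/mL final) were preincubated with compound and NADPH (0.25 mg/mL final) for 30 min at 37 C. Acetylthiocholine/DTNB was then added; thiocholine was read colorimetrically after 10 min at room temperature.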

[7] = biological target: Cytochrome P450 2D6 (Homo sapiens) (UniProt P10635); test: Cytochrome P450 Family 2 Subfamily D Member 6 (CYP2D6) small molecule antagonists: luciferase reporter qHTS assay (AID 1671196); further: nearly all actives have a fitted effect of over 50% in size; further: potency means the concentration at half of the fitted maximal effect
Method in brief: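 CYP2D6 activity was followed as luminescence from its luciferin product after a 1 h NADPH-driven reaction at room temperature. Enzyme-substrate mix and compound were pre-incubated for 10 min, and the signal was read 20 min after adding detection reagent.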

[8] = biological target: Cytochrome P450 2C19 (Homo sapiens) (UniProt P33261); test: Cytochrome P450 Family 2 Subfamily C Member 19 (CYP2C19) small molecule antagonists: luciferase reporter qHTS assay (AID 1671197); further: nearly all actives have a fitted effect of over 65% in size; further: potency means the concentration at half of the fitted maximal effect
Method in brief: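 Relative luminescence units recorded 20 min after the detection reagent stopped a 1 h, 37C CYP2C19 reaction on proluciferin substrate, which was started by NADPH regeneration following 10 min room-temperature compound preincubation; ketoconazole positive control.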

[9] = biological target: Cytochrome P450 2C9 (Homo sapiens) (UniProt P11712); test: Cytochrome P450 Family 2 Subfamily C Member 9 (CYP2C9) small molecule antagonists: luciferase reporter qHTS assay (AID 1671198); further: nearly all actives have a fitted effect of over 50% in size; further: potency means the concentration at half of the fitted maximal effect
Method in brief: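 P450-Glo proluciferin substrate with CYP2C9 enzyme; 10 min RT preincubation, then NADPH regeneration 1 h at 37C; luciferin detection reagent 20 min RT, luminescence in relative luminescence units.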

[10] = biological target: Cytochrome P450 1A2 (Homo sapiens) (UniProt P05177); test: Cytochrome P450 Family 1 Subfamily A Member 2 (CYP1A2) small molecule antagonists: luciferase reporter qHTS assay (AID 1671199); further: nearly all actives have a fitted effect of over 50% in size; further: potency means the concentration at half of the fitted maximal effect
Method in brief: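 Luminescence from luciferin formed by CYP1A2 from a proluciferin substrate, read 20 min after detection reagent. Compound was pre-incubated 10 min with enzyme-substrate, and reaction started with NADPH regeneration solution for 1 h at room temperature; furafylline control.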

[11] = biological target: Voltage-gated inwardly rectifying potassium channel KCNH2 (Homo sapiens) (UniProt Q12809); test: Human Ether-a-go-go-Related Gene (hERG) channel small molecule antagonists: fluorescence cell-based qHTS assay (AID 1671200);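 further: hERG-expressing U2OS cells given a thallium stimulus after FluxOR II dye loading; series mostly up to about 77 µM; nearly all actives have a fitted effect of over 50% in size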
Method in brief: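 In this thallium-flux screen, overnight-cultured U2OS cells bearing the channel are dye-loaded in darkness for an hour, rested 10 min at room temperature, and then monitored kinetically at 480/540 nm for two minutes post-stimulus.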

[12] = biological target: Cytochrome P450 3A4 (Homo sapiens) (UniProt P08684); test: Cytochrome P450 Family 3 Subfamily A Member 4 (CYP3A4) small molecule antagonists: luciferase reporter qHTS assay (AID 1671201); further: nearly all actives have a fitted effect of over 50% in size; further: potency means the concentration at half of the fitted maximal effect
Method in brief: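 CYP3A4 activity was followed with a P450-Glo proluciferin substrate. Test compounds in DMSO were preincubated 10 min; NADPH regeneration then ran 1 h, and light output was read 20 min after detection reagent.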

[13] = biological target: Acetylcholinesterase (Homo sapiens) (UniProt P22303); test: Acetylcholinesterase (AChE) small molecule antagonists: colormetric cell-based qHTS assay (AID 1347395; calls by dose curve; further: nearly all actives have a fitted effect of over 30% in size)
Method in brief: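 After overnight attachment at 37 C, SH-SY5Y cells get 30 min compound exposure; detection cocktail (acetylthiocholine, DTNB) then incubates 90 min at 37 C, and absorbance reflects AChE-generated thiocholine.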

[14] = biological target: Acetylcholinesterase (Homo sapiens) (UniProt P22303); test: Acetylcholinesterase (AChE) small molecule antagonists: fluorescence cell-based qHTS assay (AID 1347398; calls by dose curve; further: nearly all actives have a fitted effect of over 50% in size); settings: Potency: AChE activity
Method in brief: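 Cells (SH-SY5Y) attached overnight, were dosed with compound or DMSO vehicle for 30 min at 37 C, and then incubated 40 min at room temperature with acetylthiocholine and Thiolite Green; green fluorescence indexed AChE activity.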

Cytochrome P450 2C9 (Homo sapiens), sequence (P11712 whole entry, looked up): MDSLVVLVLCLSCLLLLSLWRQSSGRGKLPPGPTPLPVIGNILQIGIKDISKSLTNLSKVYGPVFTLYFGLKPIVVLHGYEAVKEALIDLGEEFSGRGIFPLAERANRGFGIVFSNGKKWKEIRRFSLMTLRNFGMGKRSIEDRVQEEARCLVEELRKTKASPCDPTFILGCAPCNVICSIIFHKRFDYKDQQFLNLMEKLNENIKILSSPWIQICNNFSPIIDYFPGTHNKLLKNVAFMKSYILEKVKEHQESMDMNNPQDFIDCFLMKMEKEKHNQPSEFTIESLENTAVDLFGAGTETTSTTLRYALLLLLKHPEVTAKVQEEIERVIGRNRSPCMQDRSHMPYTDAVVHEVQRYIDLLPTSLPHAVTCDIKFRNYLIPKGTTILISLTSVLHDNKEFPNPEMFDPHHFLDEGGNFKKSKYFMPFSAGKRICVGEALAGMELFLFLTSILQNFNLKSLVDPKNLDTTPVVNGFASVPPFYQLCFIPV
Cytochrome P450 2C19 (Homo sapiens), sequence (P33261 whole entry, looked up): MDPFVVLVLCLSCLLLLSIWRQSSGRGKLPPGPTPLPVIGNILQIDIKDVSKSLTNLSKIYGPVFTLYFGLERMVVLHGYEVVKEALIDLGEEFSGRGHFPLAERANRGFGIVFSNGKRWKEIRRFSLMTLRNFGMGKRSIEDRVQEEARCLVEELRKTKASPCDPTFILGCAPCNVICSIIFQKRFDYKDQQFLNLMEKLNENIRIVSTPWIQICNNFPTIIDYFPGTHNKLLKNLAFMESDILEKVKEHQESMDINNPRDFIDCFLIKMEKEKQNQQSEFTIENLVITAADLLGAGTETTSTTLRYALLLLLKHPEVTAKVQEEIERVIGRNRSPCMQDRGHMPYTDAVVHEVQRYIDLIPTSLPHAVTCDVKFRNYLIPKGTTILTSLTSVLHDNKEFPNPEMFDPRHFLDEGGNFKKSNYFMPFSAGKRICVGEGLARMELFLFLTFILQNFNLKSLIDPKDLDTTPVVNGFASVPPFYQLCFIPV
Voltage-gated inwardly rectifying potassium channel KCNH2 (Homo sapiens), sequence (Q12809 whole entry, looked up): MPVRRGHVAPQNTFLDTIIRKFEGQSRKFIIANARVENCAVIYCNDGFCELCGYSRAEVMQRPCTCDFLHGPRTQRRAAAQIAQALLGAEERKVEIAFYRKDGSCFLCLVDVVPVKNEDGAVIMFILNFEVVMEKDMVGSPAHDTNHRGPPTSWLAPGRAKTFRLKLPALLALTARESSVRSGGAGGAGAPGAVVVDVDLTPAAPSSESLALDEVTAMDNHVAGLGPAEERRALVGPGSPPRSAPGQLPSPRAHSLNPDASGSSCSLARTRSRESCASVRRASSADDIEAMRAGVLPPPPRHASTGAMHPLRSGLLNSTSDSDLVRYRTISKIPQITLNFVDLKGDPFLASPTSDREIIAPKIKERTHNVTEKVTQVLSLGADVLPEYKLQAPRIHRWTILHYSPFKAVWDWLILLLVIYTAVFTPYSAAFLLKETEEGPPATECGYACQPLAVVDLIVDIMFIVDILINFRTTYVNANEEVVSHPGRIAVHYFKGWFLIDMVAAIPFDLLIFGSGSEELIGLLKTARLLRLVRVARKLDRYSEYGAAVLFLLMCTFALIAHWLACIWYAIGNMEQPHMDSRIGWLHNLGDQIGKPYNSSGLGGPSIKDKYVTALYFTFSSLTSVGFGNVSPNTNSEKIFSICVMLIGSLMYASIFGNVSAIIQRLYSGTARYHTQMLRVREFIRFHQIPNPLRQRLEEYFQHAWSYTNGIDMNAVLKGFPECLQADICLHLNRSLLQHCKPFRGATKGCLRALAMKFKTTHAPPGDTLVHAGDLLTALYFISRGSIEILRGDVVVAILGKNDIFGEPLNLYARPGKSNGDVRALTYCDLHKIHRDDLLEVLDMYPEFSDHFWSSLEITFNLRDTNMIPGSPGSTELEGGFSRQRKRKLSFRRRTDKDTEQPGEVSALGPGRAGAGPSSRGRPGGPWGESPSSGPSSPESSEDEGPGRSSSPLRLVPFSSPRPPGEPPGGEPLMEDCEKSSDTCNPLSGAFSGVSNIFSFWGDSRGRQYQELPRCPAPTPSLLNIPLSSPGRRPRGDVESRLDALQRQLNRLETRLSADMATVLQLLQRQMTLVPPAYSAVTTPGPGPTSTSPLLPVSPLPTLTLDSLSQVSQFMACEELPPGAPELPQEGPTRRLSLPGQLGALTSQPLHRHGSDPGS
Nuclear receptor subfamily 1 group I member 2 (Homo sapiens), sequence (O75469 whole entry, looked up): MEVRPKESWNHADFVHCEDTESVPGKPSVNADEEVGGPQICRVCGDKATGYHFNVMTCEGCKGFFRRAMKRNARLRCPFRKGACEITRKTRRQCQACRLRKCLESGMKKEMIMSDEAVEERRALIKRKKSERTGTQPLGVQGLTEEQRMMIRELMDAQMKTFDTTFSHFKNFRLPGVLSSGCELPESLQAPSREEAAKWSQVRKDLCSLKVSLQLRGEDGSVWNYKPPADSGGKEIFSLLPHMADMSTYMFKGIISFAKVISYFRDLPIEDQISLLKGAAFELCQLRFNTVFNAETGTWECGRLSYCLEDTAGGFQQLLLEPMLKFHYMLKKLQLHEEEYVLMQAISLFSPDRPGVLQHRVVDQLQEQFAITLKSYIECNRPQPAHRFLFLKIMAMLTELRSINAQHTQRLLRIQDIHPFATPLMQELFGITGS
Cytochrome P450 2D6 (Homo sapiens), sequence (P10635 whole entry, looked up): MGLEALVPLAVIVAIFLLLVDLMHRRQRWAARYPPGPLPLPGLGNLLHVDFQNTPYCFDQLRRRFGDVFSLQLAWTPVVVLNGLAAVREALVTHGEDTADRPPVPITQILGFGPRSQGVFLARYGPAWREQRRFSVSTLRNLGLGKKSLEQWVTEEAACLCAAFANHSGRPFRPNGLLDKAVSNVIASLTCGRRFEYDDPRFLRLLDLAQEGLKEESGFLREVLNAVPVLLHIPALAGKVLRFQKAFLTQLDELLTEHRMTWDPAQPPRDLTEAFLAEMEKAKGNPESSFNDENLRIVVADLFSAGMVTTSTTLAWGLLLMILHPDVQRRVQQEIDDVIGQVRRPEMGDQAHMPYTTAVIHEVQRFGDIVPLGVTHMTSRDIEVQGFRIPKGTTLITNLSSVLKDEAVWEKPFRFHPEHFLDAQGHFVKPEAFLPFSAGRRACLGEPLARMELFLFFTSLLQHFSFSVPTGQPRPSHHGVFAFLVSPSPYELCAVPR
Acetylcholinesterase (Homo sapiens), sequence (P22303 whole entry, looked up): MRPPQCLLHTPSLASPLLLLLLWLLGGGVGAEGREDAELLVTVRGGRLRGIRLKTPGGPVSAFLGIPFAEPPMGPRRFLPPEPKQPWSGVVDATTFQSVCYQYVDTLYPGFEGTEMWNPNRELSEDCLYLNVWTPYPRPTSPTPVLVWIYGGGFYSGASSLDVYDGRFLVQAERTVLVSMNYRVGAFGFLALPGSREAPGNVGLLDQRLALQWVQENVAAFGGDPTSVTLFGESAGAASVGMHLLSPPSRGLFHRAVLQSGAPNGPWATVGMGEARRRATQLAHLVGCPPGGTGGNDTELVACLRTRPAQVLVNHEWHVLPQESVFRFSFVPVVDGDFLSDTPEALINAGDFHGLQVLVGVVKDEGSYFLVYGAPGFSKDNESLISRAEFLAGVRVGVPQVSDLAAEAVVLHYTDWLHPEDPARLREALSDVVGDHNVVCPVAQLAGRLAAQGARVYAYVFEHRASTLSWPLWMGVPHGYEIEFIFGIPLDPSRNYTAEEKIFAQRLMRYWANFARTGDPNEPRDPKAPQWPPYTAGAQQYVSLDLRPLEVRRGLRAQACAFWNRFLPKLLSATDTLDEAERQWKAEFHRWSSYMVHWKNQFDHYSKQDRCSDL
Cytochrome P450 1A2 (Homo sapiens), sequence (P05177 whole entry, looked up): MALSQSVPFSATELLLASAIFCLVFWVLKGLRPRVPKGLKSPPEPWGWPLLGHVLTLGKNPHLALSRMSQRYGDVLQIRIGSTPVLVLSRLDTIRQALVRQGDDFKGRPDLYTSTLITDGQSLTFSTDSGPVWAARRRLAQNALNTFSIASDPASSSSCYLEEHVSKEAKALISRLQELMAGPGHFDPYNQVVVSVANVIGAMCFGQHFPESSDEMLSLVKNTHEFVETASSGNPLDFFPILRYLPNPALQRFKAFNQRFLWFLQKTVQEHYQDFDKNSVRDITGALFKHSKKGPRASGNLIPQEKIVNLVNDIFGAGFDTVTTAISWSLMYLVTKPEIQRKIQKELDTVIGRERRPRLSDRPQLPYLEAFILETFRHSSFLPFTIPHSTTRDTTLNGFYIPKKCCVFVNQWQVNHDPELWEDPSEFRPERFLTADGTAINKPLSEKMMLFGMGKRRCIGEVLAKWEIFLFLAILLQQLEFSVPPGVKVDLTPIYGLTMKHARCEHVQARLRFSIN
Cytochrome P450 3A4 (Homo sapiens), sequence (P08684 whole entry, looked up): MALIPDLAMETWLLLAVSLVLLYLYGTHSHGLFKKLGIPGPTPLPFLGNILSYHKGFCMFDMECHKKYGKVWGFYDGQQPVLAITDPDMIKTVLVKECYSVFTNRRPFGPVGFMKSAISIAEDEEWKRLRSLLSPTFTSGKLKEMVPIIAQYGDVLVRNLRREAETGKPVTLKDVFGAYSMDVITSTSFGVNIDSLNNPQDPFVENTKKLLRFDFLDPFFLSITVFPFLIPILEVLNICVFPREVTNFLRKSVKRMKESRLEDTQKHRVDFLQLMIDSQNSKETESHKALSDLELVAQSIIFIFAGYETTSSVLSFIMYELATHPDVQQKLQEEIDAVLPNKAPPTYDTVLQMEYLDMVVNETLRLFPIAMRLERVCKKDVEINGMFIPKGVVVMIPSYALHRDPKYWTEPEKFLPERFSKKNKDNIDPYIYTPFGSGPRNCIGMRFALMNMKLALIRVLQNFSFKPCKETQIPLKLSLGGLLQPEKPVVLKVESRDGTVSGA

## Clc1ccccc1Cl
[1]
  outcome: inactive
[2]
  Potency: inactive
[3]
  Potency: inactive
[4]
  max activation: -2.27% (inactive)
[5]
  Potency: inactive
[6]
  Potency: inactive
[7]
  Potency: inactive
[8]
  Potency: inactive
[9]
  Potency: inactive
[10]
  Potency: inactive
[11]
  Potency: inactive
[12]
  Potency: inactive

## O=S(=O)(c1ccc(O)cc1)c1ccc(O)cc1
[1]
  outcome: inactive
[2]
  Potency: inactive
[3]
  Potency: inactive
[13]
  Potency: inactive
[5]
  Potency: inactive
[14]
  Potency: inactive
[6]
  Potency: inactive
[8]
  Potency: 17.9 µM (active) and 22.4 µM (active)
[9]
  Potency: inactive
[10]
  Potency: inactive
[12]
  Potency: inactive

## CCNc1nc(NC(C)(C)C)nc(SC)n1
[1]
  outcome: inactive
[2]
  Potency: inactive
[3]
  Potency: 30.2 µM (active) and 48.6 µM (active)
[13]
  Potency: inactive
[5]
  Potency: inactive
[14]
  Potency: inactive
[6]
  Potency: inactive
[7]
  Potency: inactive
[8]
  Potency: 17.6 µM (active) and 39.9 µM (active)
[10]
  Potency: 7.01 µM (active) and 7.96 µM (active)
[11]
  Potency: inactive
[12]
  Potency: inactive

## COC(=O)c1ccccc1N
[1]
  outcome: inactive
[2]
  Potency: inactive
[3]
  Potency: inactive
[13]
  Potency: inactive
[5]
  Potency: inactive
[14]
  Potency: inactive
[6]
  Potency: inactive
[7]
  Potency: inactive
[8]
  Potency: inactive
[10]
  Potency: 34.4 µM (active) and 39.9 µM (active)
[11]
  Potency: inactive
[12]
  Potency: inactive

## CN(C)CCO
[1]
  outcome: inactive
[2]
  Potency: inactive
[3]
  Potency: inactive
[13]
  Potency: inactive
[5]
  Potency: inactive
[6]
  Potency: inactive
[7]
  Potency: inactive
[8]
  Potency: inactive
[9]
  Potency: inactive
[10]
  Potency: inactive
[12]
  Potency: inactive

## CC(C)=C[C@@H]1[C@@H](C(=O)OCc2coc(Cc3ccccc3)c2)C1(C)C
[1]
  outcome: inactive
[2]
  Potency: inactive
[3]
  Potency: 13.7 µM (active)
[4]
  max activation: 12.4% (inactive)
[13]
  Potency: inactive
[5]
  Potency: inactive
[6]
  Potency: inactive
[7]
  Potency: inactive
[8]
  Potency: 10 µM (active) and 4.36 µM (active)
[9]
  Potency: 1.42 µM (active) and 5.49 µM (active)
[10]
  Potency: 27.5 µM (active)
[11]
  Potency: inactive
[12]
  Potency: inactive

## CCCCN(CC)C(=O)SCCC
[1]
  outcome: inactive
[2]
  Potency: inactive
[3]
  Potency: inactive
[13]
  Potency: inactive
[5]
  Potency: inactive
[14]
  Potency: inactive
[6]
  Potency: inactive
[7]
  Potency: inactive
[8]
  Potency: 80.5 µM (active) and inactive
[9]
  Potency: inactive
[10]
  Potency: inactive
[11]
  Potency: inactive
[12]
  Potency: inactive

## O=C1CCCN1
[1]
  outcome: inactive
[2]
  Potency: inactive
[3]
  Potency: 69.3 µM (active) and inactive
[13]
  Potency: inactive
[5]
  Potency: inactive
[14]
  Potency: inactive
[6]
  Potency: inactive
[7]
  Potency: inactive
[8]
  Potency: 8.05 µM (active) and inactive
[9]
  Potency: inactive
[10]
  Potency: inactive
[11]
  Potency: inactive
[12]
  Potency: 7.17 µM (active) and inactive

## O=Cc1cccc(Oc2ccccc2)c1
[1]
  outcome: inactive
[2]
  Potency: inactive
[3]
  Potency: inactive
[13]
  Potency: inactive
[5]
  Potency: inactive
[14]
  Potency: inactive
[6]
  Potency: inactive
[7]
  Potency: inactive
[8]
  Potency: 16 µM (active) and 71 µM (active)
[9]
  Potency: 40.2 µM (active)
[10]
  Potency: 35.9 µM (active) and inactive
[11]
  Potency: inactive
[12]
  Potency: inactive

## ClCCBr
[1]
  outcome: inactive
[2]
  Potency: inactive
[3]
  Potency: inactive
[13]
  Potency: inactive
[5]
  Potency: inactive
[14]
  Potency: inactive
[6]
  Potency: inactive
[7]
  Potency: 35.5 µM (active) and inactive
[8]
  Potency: 79.4 µM (active) and inactive
[9]
  Potency: inactive
[10]
  Potency: inactive
[12]
  Potency: inactive

## C1CN2CCN1CC2
[1]
  outcome: inactive
[2]
  Potency: inactive
[3]
  Potency: inactive
[13]
  Potency: inactive
[5]
  Potency: inactive
[14]
  Potency: inactive
[6]
  Potency: inactive
[7]
  Potency: inactive
[8]
  Potency: inactive
[9]
  Potency: inactive
[10]
  Potency: inactive
[11]
  Potency: inactive
[12]
  Potency: inactive

## [O-][Cl+2]([O-])O
[1]
  outcome: inactive
[2]
  Potency: inactive
[3]
  Potency: inactive
[13]
  Potency: inactive
[5]
  Potency: inactive
[14]
  Potency: inactive
[6]
  Potency: inactive
[7]
  Potency: inactive
[8]
  Potency: inactive
[10]
  Potency: inactive
[11]
  Potency: inactive
[12]
  Potency: inactive

## CC(C)(C)OOC(C)(C)C
[1]
  outcome: inactive
[2]
  Potency: inactive
[3]
  Potency: inactive
[13]
  Potency: inactive
[5]
  Potency: inactive
[6]
  Potency: inactive
[7]
  Potency: inactive
[8]
  Potency: inactive
[9]
  Potency: inactive
[10]
  Potency: inactive
[12]
  Potency: inactive

## Nc1ccc(Cc2ccc(N)cc2)cc1
[1]
  outcome: inactive
[2]
  Potency: inactive
[3]
  Potency: 60.1 µM (active) and inactive
[13]
  Potency: inactive
[5]
  Potency: inactive
[14]
  Potency: inactive
[6]
  Potency: inactive
[7]
  Potency: inactive
[8]
  Potency: 35 µM (active) and inactive
[10]
  Potency: 39.3 µM (active) and 35.6 µM (active)
[11]
  Potency: inactive
[12]
  Potency: 6.99 µM (active) and 3.99 µM (active)

## CCNc1nc(NC(C)C)nc(SC)n1
[1]
  outcome: inactive
[2]
  Potency: inactive
[3]
  Potency: 54.8 µM (active) and 24.3 µM (active)
[13]
  Potency: inactive
[5]
  Potency: inactive
[14]
  Potency: inactive
[6]
  Potency: inactive
[7]
  Potency: inactive
[9]
  Potency: inactive
[10]
  Potency: 8.02 µM (active) and 11.2 µM (active)
[12]
  Potency: inactive
